For 37 molecules, growth results are on record in PubChem BioAssay (NCI).

The panel holds about 83,000 compounds, 20% with a hit somewhere; the sample as a whole holds those more often.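 Step 1: grow cells in 96-well plates. Step 2: add test compound at a single concentration. Step 3: incubate 48 h. Step 4: record percent growth.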 Activity calls are given as the source filed them. Rule for the calls: active = growth percent below 10; inactive = the rest.

The assay relates to SK-MEL-28 melanoma. The assay is described as follows: NCI-60 one-dose screen, 48 h (100 = growth as untreated, 0 = no growth, -100 = all killed). As to conditions: 10 µM unless noted.
On to `COC(=O)c1ccc2c(c1)nc(-c1ccc(O)c(OC)c1)n2-c1cc(C(C)(C)C)[nH]n1`, for which the growth is 118% (inactive).
Under `Cc1nc(N)[nH]c(=O)c1C` stands 120% (inactive); under `O=C1/C(=C/c2ccc([N+](=O)[O-])o2)Oc2ccc(Cl)cc21`, 11.2% (inactive); under `O=[N+]([O-])c1ccc2c(c1)S(=O)c1cc([N+](=O)[O-])ccc1N2`, 104% (inactive).
With `Clc1ccc2nc(Cl)c3ccccc3c2c1`, the growth is 97.6% (inactive).
Turning to `CC(=O)Oc1ccc(C23c4ccccc4C2(OC(C)=O)c2cc(OC(C)=O)ccc23)cc1` (configuration not stated), the growth was 124% (inactive).
For the molecule `Nc1ccc2c(c1)/C(=N/O)c1cc([N+](=O)[O-])ccc1-2`, the growth was 102% (inactive).
As for `CN1CCCC1c1cccnc1` (configuration not stated), the growth is 101% (inactive).
In the case of `COc1ccc(-c2cnnn2-c2cc(OC)c3c(c2)OCO3)cc1`, the growth was 55% (inactive).
Consider `Cc1nn(-c2ccc(Br)cc2)c2nc3c(nc12)C(=O)C(=O)c1ccccc1-3`, for which the growth is 96.3% (inactive).
With `Cn1cc(-c2csc(-c3cn(C)c4ncccc34)n2)c2cc(Br)cnc21`, the growth was 92.1% (inactive).
As for `OC(Cc1cccnc1)c1ccccc1` (configuration not stated), the growth was 108% (inactive).
`C/C(=N/N=C(N)N)c1ccc(Cl)cc1`: the growth is 178% (inactive).
With `Cc1nn(-c2ccccc2)c2nc3c(nc12)C(=O)CCC3`, the growth was 114% (inactive).
As for `C[n+]1ccc(C#N)c2ccccc21`, the growth was 106% (inactive).
On to `CCCCCCCC/C=C/CCCCCCCC1=NC(C)(C)CN1CC(C)O` (configuration not stated), for which the growth was 53.2% (inactive).
For `O=C1Nc2ccccc2C12Nc1cc(Cl)ccc1S2` (configuration not stated), the growth was 138% (inactive).
For `CCC(CC)NCCCCCNc1cc(OC)cc2cccnc12`, the growth is 108% (inactive).
Consider `CCC(CCC(C)C1CCC2C3CC=C4CC(O)CCC4(C)C3CCC12C)C(C)C` (configuration not stated) (tested in a mixture with another compound), for which the growth is 91.7% (inactive).
Regarding `Cc1nn(-c2ccc(Cl)cc2)c2nc3c(nc12)c(=O)oc1ccccc13`, the growth was 110% (inactive).
As to `Cc1cc(NC(=O)c2ccc(N)cc2)ccc1N=Nc1ccc2c(O)c(N=Nc3ccc(Cl)c(S(=O)(=O)O)c3)c(S(=O)(=O)O)cc2c1`, the growth is 96.4% (inactive).
Under `CN(C)c1nc(-c2ccco2)n2nc(-c3ccco3)cc2n1` stands 119% (inactive).
For `C[C@]12C[C@H](O)[C@H]3[C@@H](CCC4=CC(=O)CC[C@@]43C)[C@@H]1CC[C@@H]2C(=O)CO`, the growth was 102% (inactive).
In the case of `Cn1c(N)c(N=O)c(=O)[nH]c1=O`, the growth was 108% (inactive).
On to `Nc1nc(SCc2ccccc2Cl)c(-c2ccccc2)c(SCc2ccccc2Cl)n1`, for which the growth is 101% (inactive).
To `O=C(CSCC(=O)N/N=C/c1ccccc1O)N/N=C\c1ccccc1O` belongs 40.4% (inactive); to `O=C(O)C(=O)O`, 99.5% (inactive).
For the molecule `Cc1nn(-c2ccccc2)c2ncc3c(c12)C(=O)N(Cc1ccccc1)C3=O`, the growth was 91.9% (inactive).
For `Cc1ccc(NC(=O)COC(=O)c2ccc(S(=O)(=O)N3CCCCCC3)cc2)cc1`, the growth was 119% (inactive).
As for `Cc1ccc2c(c1)C(=O)/C(=C/c1ncc([N+](=O)[O-])n1C)O2`, the growth was -17.2% (active).
`CC1CC(C)/C(=N/NC(N)=O)C(C(O)CC2CCC(=O)NC2=O)C1` (configuration not stated): the growth was 37% (inactive).
With `CCC(c1ccccc1)c1noc(CCN(CC)CC)n1` (configuration not stated), the growth is 101% (inactive).
Take `O=C1Cc2cc(CCn3cncn3)c(Cl)cc2N1`: the growth was 67.2% (inactive).
As to `Cc1nn(-c2ccccc2)c2nc(Cl)c(/C=C/C(=O)c3ccccc3)c(-c3ccccc3)c12`, the growth is 109% (inactive).
Regarding `COc1ccc(/C=C2\NC(=S)NC2=O)cc1`, the growth was 119% (inactive).
Turning to `Cn1cc(-c2csc(-c3c[nH]c4ncccc34)n2)c2cc(F)cnc21`, the growth is 96.2% (inactive).
Take `O=C1NC(=O)/C(=C\c2ccccc2)C2=C1CCCC2`: the growth was 36.3% (inactive).
